Screening results from PubChem.
The entries come from a sample that favours hits as a whole.
CD11b adhes inh – inhibitors of human CD11b/CD18 binding to fibrinogen | inhibition, % at 10 µM | K562 CD11b/CD18 adhesion to fibrinogen, ATPlite luminescence; Mn2+ added to activate the integrin | 93,000 compounds, 0.54% hits | P05107+P11215 | AID 1497;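 active = primary inhibition of 50% or more at 10 µM, then 40% or more on retest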
hDAT+cocaine – modulates human dopamine transporter uptake under cocaine. Q01959. LLC-PK1 hDAT cells, [14C]-dopamine uptake with cocaine IC80; actives deviate in either direction. B-score at 10 µM. 110,000 compounds, 1.3% hits;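 active = Z score or B-score, a plate-position-corrected score, falls beyond the plate's 99.7% confidence bounds, in either direction; inactive = both scores lie inside the 99.7% bounds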
Pyk2 oligo antag – blocks oligomerization of human Pyk2 in cells; Q14289; Q293 cells, Pyk2 FERM NanoBiT luminescence; hits give low values; z-score (the deposit names both 25 µM and 10 µM); 99,000 compounds, 0.83% hits;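 active = Z-score of -3 or lower, scaled per plate to the spread of control and sample wells; inactive = z-score above -3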;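 note: negative z-score means lost luminescence so less FERM oligomerization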
Target sequence (Q14289 whole entry, looked up): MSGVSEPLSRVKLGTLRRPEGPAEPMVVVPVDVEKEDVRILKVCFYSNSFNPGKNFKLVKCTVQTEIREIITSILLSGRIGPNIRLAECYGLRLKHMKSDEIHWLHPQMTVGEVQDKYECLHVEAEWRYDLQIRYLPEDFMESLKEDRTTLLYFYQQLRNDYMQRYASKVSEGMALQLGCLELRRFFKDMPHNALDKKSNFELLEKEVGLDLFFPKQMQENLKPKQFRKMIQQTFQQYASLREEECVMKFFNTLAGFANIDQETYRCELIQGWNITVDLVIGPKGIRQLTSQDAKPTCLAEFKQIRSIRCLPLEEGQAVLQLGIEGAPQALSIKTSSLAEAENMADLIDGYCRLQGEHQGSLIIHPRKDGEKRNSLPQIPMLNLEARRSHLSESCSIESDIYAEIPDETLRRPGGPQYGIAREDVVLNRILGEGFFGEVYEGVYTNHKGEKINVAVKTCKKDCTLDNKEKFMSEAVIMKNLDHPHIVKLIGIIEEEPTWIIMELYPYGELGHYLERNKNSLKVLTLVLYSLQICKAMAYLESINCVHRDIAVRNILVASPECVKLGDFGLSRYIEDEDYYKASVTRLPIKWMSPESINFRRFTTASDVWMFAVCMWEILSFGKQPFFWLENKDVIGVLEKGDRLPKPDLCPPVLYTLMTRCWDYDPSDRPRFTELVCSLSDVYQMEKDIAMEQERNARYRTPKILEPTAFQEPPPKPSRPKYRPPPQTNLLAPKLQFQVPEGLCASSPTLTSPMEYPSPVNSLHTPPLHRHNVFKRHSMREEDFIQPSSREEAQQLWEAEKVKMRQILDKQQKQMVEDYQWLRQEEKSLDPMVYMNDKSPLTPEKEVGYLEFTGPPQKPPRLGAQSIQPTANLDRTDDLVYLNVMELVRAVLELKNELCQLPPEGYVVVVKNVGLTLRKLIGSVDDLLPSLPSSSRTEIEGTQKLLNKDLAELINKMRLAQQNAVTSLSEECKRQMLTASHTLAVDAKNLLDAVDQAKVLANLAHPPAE
D1 mod – allosterically modulates the human D1 dopamine receptor; P21728; HEK293 D1, CRE-luciferase, dopamine EC30 potentiation; actives deviate in either direction; B-score at 10 µM; 58,000 compounds, 5.9% hits;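 active = luminescence count or its row- and column-corrected plate score outside the 99.7% band of the plate's sample wells, on either side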
Mac1 fbg enh – increases human CD11b/CD18 adhesion to fibrinogen. P05107+P11215. K562 CD11b/CD18 adhesion to fibrinogen, ATPlite luminescence. activation, % at 10 µM. 93,000 compounds, 0.07% hits. AID 1499;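 active = 10 µM primary screen giving 50% or more activity, confirmed by 40% or more on retest at that dose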
FAK inh – inhibitors of human focal adhesion kinase; biochemical FAK kinase activity assay; inhibition, %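 (tested at 7 µM)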; 97,000 compounds, 0.84% hits; AID 727; in the data active = inhibition above about 19%
Large screens that a line does not name were inactive.

CCc1ccc(NC(=O)C2(c3ccccc3)CC2(Cl)Cl)cc1 (configuration not stated)	Pyk2 oligo antag -3.1 (no result: CD11b adhes inh, D1 mod, Mac1 fbg enh)
COc1ccc(C2=NOC(C)(c3nnc(Cc4ccccc4)o3)C2)cc1 (configuration not stated)	none (no result: CD11b adhes inh, Pyk2 oligo antag, D1 mod, Mac1 fbg enh, FAK inh)
CC1CCCN(c2c([N+](=O)[O-])c(=O)oc3ccccc23)C1 (configuration not stated)	hDAT+cocaine -2.72 (no result: D1 mod)
CCn1c(-c2cccc(Br)c2)n[nH]c1=S	none
COc1cc(-c2c(C#N)c(N)nc(SCc3ccncc3)c2C#N)cc(OC)c1OC	Pyk2 oligo antag -4.1
CCO[C@H]1OC(C(=O)N2CCOCC2)=C[C@@H](C)[C@@H]1CCCO	none (no result: CD11b adhes inh, Pyk2 oligo antag, D1 mod, Mac1 fbg enh, FAK inh)
CC(C)OC(=O)c1ccc(NC(=O)Cn2c(-c3nonc3N)nc3ccccc32)cc1	Pyk2 oligo antag -4.2 (no result: CD11b adhes inh, D1 mod, Mac1 fbg enh)
O=C(NCCc1ccccc1)C1CCN(S(=O)(=O)c2ccc(-c3nn[nH]n3)cc2)CC1	none
COc1ccc(-n2c(SCC(N)=O)nnc2-c2ccc(NS(=O)(=O)c3ccc(C)cc3)cc2)cc1	none (no result: D1 mod)
CC(C)(C)NC(=O)CSc1nnc(C2CC2)n1Cc1ccccc1	none (no result: D1 mod, FAK inh)
COc1ccc(-c2nnc(SCc3nc4ccccc4s3)n2C(C)C)cc1	hDAT+cocaine 3.86 (no result: D1 mod)
O=C(c1ccco1)N(Cc1ccc([N+](=O)[O-])cc1)c1ccc(Br)cc1	hDAT+cocaine 2.9 (no result: CD11b adhes inh, D1 mod, Mac1 fbg enh)
CCC(=O)NC(c1cccc([N+](=O)[O-])c1)c1c(OC(C)=O)ccc2ccccc12 (configuration not stated)	Pyk2 oligo antag -3.32 (no result: CD11b adhes inh, D1 mod, Mac1 fbg enh)
Cc1ccc(S(=O)(=O)N2CCOCC2)cc1C(=O)O	none (no result: FAK inh)
Cn1c(=O)oc2cc(S(=O)(=O)N3CCCC(C(=O)NC4CCCc5ccccc54)C3)ccc21 (configuration not stated)	none (no result: Pyk2 oligo antag, D1 mod)
Cc1ccc(S(=O)(=O)N2CCOCC2)cc1C(=O)OCC(=O)N1c2ccccc2NC(=O)C1(C)C	none (no result: Pyk2 oligo antag, D1 mod)
CC(=O)Oc1ccc2ccccc2c1C(NC(=O)Cc1ccccc1)c1ccccc1Cl (configuration not stated)	Pyk2 oligo antag -4.41 (no result: D1 mod)
CCCc1ccc(-c2ccc(F)c(N)c2)nc1	D1 mod -7.41 (no result: CD11b adhes inh, Mac1 fbg enh)
Oc1ccc(-c2nnc(-c3ccccc3)c(-c3ccccc3)n2)cc1	none (no result: hDAT+cocaine, Pyk2 oligo antag, D1 mod, FAK inh)
O=C(CSc1nnc(-c2ccc(Cl)s2)o1)N1CCCc2ccccc21	D1 mod -2.65
CNC(=O)c1c(C)nc(SCC(=O)NCc2ccc(OC)cc2)c(C#N)c1-c1ccco1	D1 mod -2.86 (no result: hDAT+cocaine)
CCOC(=O)c1ccc(N2C(=O)c3n[nH]c(C)c3C2c2ccc(OC)cc2OC)cc1 (configuration not stated)	Pyk2 oligo antag -3.2 (no result: CD11b adhes inh, Mac1 fbg enh)
CCCc1[nH]n(-c2nc3ccccc3s2)c(=O)c1C=NCC(C)C	hDAT+cocaine 4.4 (no result: D1 mod)
CN(C)c1nc(C#N)nc(N2CCOCC2)n1	none (no result: CD11b adhes inh, D1 mod, Mac1 fbg enh)
CCC1=C(OC(=O)N(CC)CC)N2C(=O)OC(=NCC(=O)OC)[C@]2(Cc2ccccc2)[C@H]2C1=CC[C@H]1C(=O)NC(=O)[C@H]12	none (no result: CD11b adhes inh, Pyk2 oligo antag, D1 mod, Mac1 fbg enh, FAK inh)
O=C1C2CCCN2C(c2ccc(Cl)cc2)N1c1nccs1 (configuration not stated)	none (no result: CD11b adhes inh, Mac1 fbg enh)
Cc1ccc2nc(NCc3ccccc3)c(C=O)c(=O)n2c1	none (no result: CD11b adhes inh, hDAT+cocaine, D1 mod, Mac1 fbg enh, FAK inh)
Cc1ccc(C)c(Cn2c(C(=O)OC(C)C)cc3c2ccn3C)c1	none (no result: CD11b adhes inh, D1 mod, Mac1 fbg enh)
CCN1C(=O)C(O)(C2COC(C)(C)CC2=O)c2cc(Br)ccc21 (configuration not stated)	none
CN(C1=NC(=O)C(CC(=O)Nc2ccc(Br)cc2)S1)c1ccc(O)cc1 (configuration not stated)	hDAT+cocaine -4, D1 mod -3.8
Cn1cccc1Cc1nnc(SCC(=O)Nc2ccc(F)cc2F)n1-c1ccc(F)cc1	hDAT+cocaine -8.37 (no result: Pyk2 oligo antag)
COc1ccc(C(=O)c2coc3ccc(O)c(CN4CCOCC4)c23)cc1	hDAT+cocaine 3.46 (no result: CD11b adhes inh, Pyk2 oligo antag, Mac1 fbg enh)
COc1ccc(-c2[nH]nc3c2C(c2ccoc2)C(C#N)=C(N)O3)cc1 (configuration not stated)	none (no result: CD11b adhes inh, D1 mod, Mac1 fbg enh)
CCC(C)(C)n1nnnc1CN1CCC(NC(=O)c2ccc(Br)cc2)CC1	hDAT+cocaine 1.8 (no result: CD11b adhes inh, D1 mod, Mac1 fbg enh)
O=C(NC1CS(=O)(=O)CC1NCc1ccccc1)c1ccccc1 (configuration not stated)	none
CCCNC(=S)N1CCC(NC(=O)C2CCCCC2)CC1	none (no result: CD11b adhes inh, D1 mod, Mac1 fbg enh)
CCOc1ccc(C(Nc2ccc(C)cc2)P2(=O)OCCC(C)O2)cc1 (configuration not stated)	none (no result: D1 mod)
Cc1ccc(C(=O)c2coc3ccc(O)c(CN4CCN(C)CC4)c23)cc1	D1 mod -3.08
COc1ccc(C(=O)NCCSc2ccccn2)cc1	D1 mod -5.3 (no result: FAK inh)
COc1ccc(OC)c(S(=O)(=O)NC(C)(C)C)c1	none (no result: D1 mod)
Cc1cc(C)c2nc3s/c(=C/c4ccccc4)c(=O)n3c2c1	CD11b adhes inh 56.8 (no result: Pyk2 oligo antag, D1 mod)
Nc1ccc(C(=O)Nc2nc3ccccc3s2)cc1	D1 mod -6.6 (no result: Pyk2 oligo antag)
CN(C)c1ccc(NC(=O)CN2CCN(S(=O)(=O)c3cc(Cl)ccc3Cl)CC2)cc1	none
CCCCc1ccc(-c2ccc(Br)cc2)nc1	none (no result: CD11b adhes inh, D1 mod, Mac1 fbg enh)
Cn1c(=O)oc2cc(S(=O)(=O)N3CCCC(C(=O)N4CC=C(c5ccccc5)CC4)C3)ccc21 (configuration not stated)	CD11b adhes inh 60.9 (no result: hDAT+cocaine, Pyk2 oligo antag)
COC(=O)CCC(=O)Nc1ccc(Br)cc1	none
CCCNC(=O)c1ccc2nc(-c3ccccc3)c(-c3ccccc3)nc2c1	none (no result: D1 mod)
Cc1cccc(OCC(=O)NNC(=O)Nc2cccc(Cl)c2)c1C	none (no result: D1 mod)
CC(C)n1c(SCC(=O)c2ccc3c(c2)OCCO3)nc2c1c(=O)n(C)c(=O)n2C	none (no result: Pyk2 oligo antag, FAK inh)
CCOC(=O)c1ccc(N2C(=O)c3n[nH]c(C)c3C2c2ccc(OC)c(OC)c2)cc1 (configuration not stated)	D1 mod -2.3
